Results: PubChem BioAssay AID1159580 (chemical genetic matrix, 2015)
Where “and” joins values, the source holds several entries; their conditions need not be identical. Identical values can stand only once. In all, about 5,500 compounds went through this assay and about 2,000 (36%) were called active. Not shown: some 18% with an inconclusive outcome. No stated cut-off is given here; in the data, active means normalized growth mostly below about 0.91 (no sharp cut-off); inconclusive means no clear call, values can overlap the other calls; inactive means mostly above about 0.92. The list shows a part of the results.

Assay: chemical genetic growth profiling, strain panel (AID 1159580);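 further: tested at 20 µM; growth read once vehicle control cultures reached saturation at 30 °C; 1 = growth at the plate median or of vehicle wells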
Details: S. cerevisiae deletion strains, growth OD

Measured: normalized growth

C[C@@H]1C[C@@H]([C@H](O)CC2CC(=O)NC(=O)C2)C(=O)[C@@H](C)C1
active: locus YAL013W, strain DEP1, stronger effect = lower value 0.0595 | locus YAL021C, strain ccr4, stronger effect = lower value 0.0677 | locus YAL026C, strain drs2, stronger effect = lower value 0.0607 | locus YAL030W, strain snc1, stronger effect = lower value 0.0538 | locus YBL061C, strain skt5, stronger effect = lower value 0.0591 | locus YBR009C, strain hhf1, stronger effect = lower value 0.0595 | locus YBR021W, strain FUR4, stronger effect = lower value 0.0961 | locus YBR023C, strain chs3, stronger effect = lower value 0.0612 | locus YBR171W, strain sec66, stronger effect = lower value 0.075 | locus YBR229C, strain ROT2, stronger effect = lower value 0.031 | locus YBR231C, strain swc5, stronger effect = lower value 0.0623 | locus YBR279W, strain paf1, stronger effect = lower value 0.0578 | locus YCL011C, strain gbp2, stronger effect = lower value 0.0569 | locus YCL016C, strain dcc1, stronger effect = lower value 0.0627 | locus YCL029C, strain bik1, stronger effect = lower value 0.0585 | locus YCL069W, strain vba3, stronger effect = lower value 0.058 | locus YCR088W, strain abp1, stronger effect = lower value 0.0589 | locus YDL005C, strain med2, stronger effect = lower value 0.0714 | locus YDL035C, strain GPR1, stronger effect = lower value 0.0555 | locus YDL040C, strain nat1, stronger effect = lower value 0.0555 | locus YDL074C, strain BRE1, stronger effect = lower value 0.0968 | locus YDL101C, strain DUN1, stronger effect = lower value 0.0509 | locus YDL134C, strain PPH21, stronger effect = lower value 0.0498 | locus YDL185W, strain tfp1, stronger effect = lower value 0.0581 | locus YDL192W, strain arf1, stronger effect = lower value 0.0598 | locus YDR001C, strain nth1, stronger effect = lower value 0.0564 | locus YDR069C, strain doa4, stronger effect = lower value 0.0601 | locus YDR101C, strain arx1, stronger effect = lower value 0.0579 | locus YDR137W, strain rgp1, stronger effect = lower value 0.0878 | locus YDR150W, strain NUM1, stronger effect = lower value 0.0592 | locus YDR159W, strain sac3, stronger effect = lower value 0.0889 | locus YDR162C, strain NBP2, stronger effect = lower value 0.0524 | locus YDR195W, strain ref2 0.129 | locus YDR297W, strain sur2, stronger effect = lower value 0.0532 | locus YDR318W, strain mcm21, stronger effect = lower value 0.0664 | locus YDR334W, strain swr1, stronger effect = lower value 0.0608 | locus YDR335W, strain msn5, stronger effect = lower value 0.059 | locus YDR388W, stronger effect = lower value 0.0549 | locus YDR392W, strain spt3, stronger effect = lower value 0.0763 | locus YDR502C, strain sam2, stronger effect = lower value 0.061 | locus YEL003W, strain gim4, stronger effect = lower value 0.0527 | locus YEL037C, strain rad23, stronger effect = lower value 0.0554 | locus YEL061C, strain CIN8 (second series), stronger effect = lower value 0.0592 | locus YEL061C, strain CIN8, stronger effect = lower value 0.0496 | locus YER015W, strain faa2, stronger effect = lower value 0.0595 | locus YER016W, strain bim1, stronger effect = lower value 0.0609 | locus YER110C, stronger effect = lower value 0.0708 | locus YER111C, strain swi4, stronger effect = lower value 0.0709 | locus YER155C, strain BEM2 (second series), stronger effect = lower value 0.0899 | locus YER155C, strain BEM2, stronger effect = lower value 0.0629 | locus YER167W, strain BCK2, stronger effect = lower value 0.0564 | locus YFR010W, strain ubp6, stronger effect = lower value 0.0674 | locus YGL078C, strain dbp3, stronger effect = lower value 0.0553 | locus YGL086W, strain mad1, stronger effect = lower value 0.0574 | locus YGL167C, strain pmr1, stronger effect = lower value 0.0714 | locus YGL173C, strain kem1, stronger effect = lower value 0.0657 | locus YGL227W, strain vid30, stronger effect = lower value 0.06 | locus YGL240W, strain doc1, stronger effect = lower value 0.0796 | locus YGL248W, strain PDE1, stronger effect = lower value 0.0442 | locus YGL253W, strain hxk2, stronger effect = lower value 0.0535 | locus YGR078C, strain PAC10, stronger effect = lower value 0.0533 | locus YGR135W, strain pre9, stronger effect = lower value 0.0644 | locus YGR229C, strain SMI1, stronger effect = lower value 0.0652 | locus YGR252W, strain gcn5, stronger effect = lower value 0.175 | locus YHR013C, strain ard1, stronger effect = lower value 0.0947 | locus YHR027C, strain rpn1, stronger effect = lower value 0.0594 | locus YHR030C, strain SLT2, stronger effect = lower value 0.0489 and 0.101 | locus YHR079C, strain IRE1 (second series), stronger effect = lower value 0.0562 | locus YHR079C, strain IRE1, stronger effect = lower value 0.107 | locus YHR094C, strain hxt1, stronger effect = lower value 0.0562 | locus YHR129C, strain ARP1, stronger effect = lower value 0.0564 | locus YHR142W, strain chs7, stronger effect = lower value 0.0716 | locus YHR200W, strain rpn10, stronger effect = lower value 0.0589 | locus YIL066C, strain RNR3, stronger effect = lower value 0.0491 | locus YIL073C, strain SPO22, stronger effect = lower value 0.114 | locus YIL125W, strain kgd1, stronger effect = lower value 0.0558 | locus YIR030C, strain dcg1, stronger effect = lower value 0.0576 | locus YJL092W, strain hpr5, stronger effect = lower value 0.0581 | locus YJL095W, strain BCK1 (second series), stronger effect = lower value 0.0549 | locus YJL095W, strain BCK1, stronger effect = lower value 0.0583 and 0.105 | locus YJL115W, strain asf1, stronger effect = lower value 0.0707 | locus YJL129C, strain trk1, stronger effect = lower value 0.0813 | locus YJL134W, strain LCB3, stronger effect = lower value 0.0474 | locus YJL154C, strain vps35, stronger effect = lower value 0.0577 | locus YJL164C, strain tpk1, stronger effect = lower value 0.0602 | locus YJL166W, strain qcr8, stronger effect = lower value 0.0579 | locus YJL168C, strain set2, stronger effect = lower value 0.0578 | locus YJL187C, strain SWE1 (second series), stronger effect = lower value 0.0445 | locus YJL187C, strain SWE1, stronger effect = lower value 0.0553 | locus YJR043C, strain POL32, stronger effect = lower value 0.0691 | locus YJR066W, strain TOR1, stronger effect = lower value 0.000656
